The text below walks through data of publication PMC4336329 (PLoS ONE, 2015).

In all, about 310,000 compounds went through this assay and about 14,000 (4.5%) showed an effect of 50% or more. Effects have a minus sign here. What follows is part of a selection rich in strong results, with near analogues and random picks from the rest.
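Further: peak tail current of the secondary pulse compared with the same well before compound.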

Chain of human ether-à-go-go-related gene (hERG) potassium channel (Q12809 whole entry, looked up): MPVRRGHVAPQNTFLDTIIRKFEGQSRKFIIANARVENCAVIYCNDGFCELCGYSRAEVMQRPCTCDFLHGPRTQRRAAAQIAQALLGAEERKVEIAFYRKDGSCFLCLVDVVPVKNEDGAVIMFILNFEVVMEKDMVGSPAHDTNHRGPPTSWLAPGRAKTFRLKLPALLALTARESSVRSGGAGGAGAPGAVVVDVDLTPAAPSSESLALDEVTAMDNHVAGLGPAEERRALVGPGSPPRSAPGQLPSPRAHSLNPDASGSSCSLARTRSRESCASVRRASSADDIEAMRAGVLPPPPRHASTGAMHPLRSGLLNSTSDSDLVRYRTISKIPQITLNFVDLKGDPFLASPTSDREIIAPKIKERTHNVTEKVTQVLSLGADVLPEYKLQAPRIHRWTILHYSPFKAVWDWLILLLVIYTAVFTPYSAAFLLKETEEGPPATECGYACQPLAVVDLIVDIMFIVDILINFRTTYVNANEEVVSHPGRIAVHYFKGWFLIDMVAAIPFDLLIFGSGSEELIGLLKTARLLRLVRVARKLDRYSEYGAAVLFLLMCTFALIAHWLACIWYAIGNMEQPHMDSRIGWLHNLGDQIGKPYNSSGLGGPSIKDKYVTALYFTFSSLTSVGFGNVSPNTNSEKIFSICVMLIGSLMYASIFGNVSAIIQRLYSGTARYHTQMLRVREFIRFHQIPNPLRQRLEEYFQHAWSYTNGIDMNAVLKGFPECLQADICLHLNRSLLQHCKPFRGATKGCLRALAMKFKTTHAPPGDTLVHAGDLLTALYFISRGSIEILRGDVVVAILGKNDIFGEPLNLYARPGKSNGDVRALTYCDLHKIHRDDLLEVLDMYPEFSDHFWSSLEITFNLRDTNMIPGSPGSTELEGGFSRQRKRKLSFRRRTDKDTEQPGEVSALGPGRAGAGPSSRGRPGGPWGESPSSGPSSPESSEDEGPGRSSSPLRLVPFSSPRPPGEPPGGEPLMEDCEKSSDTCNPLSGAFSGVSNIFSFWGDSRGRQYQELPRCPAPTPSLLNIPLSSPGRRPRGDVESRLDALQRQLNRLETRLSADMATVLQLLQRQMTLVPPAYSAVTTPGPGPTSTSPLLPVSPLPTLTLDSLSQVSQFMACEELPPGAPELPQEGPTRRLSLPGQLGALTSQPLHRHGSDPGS

This test addresses human ether-à-go-go-related gene (hERG) potassium channel (human, UniProt Q12809). The test is described as follows: primary screen, population patch clamp on CHO cells stably expressing hERG; higher = less effect of the substance.
Turning to `O=C(CCNS(=O)(=O)c1ccccc1C(F)(F)F)N1CCN(c2ccccc2O)CC1`, the “hERG current change (%, negative = inhibition) at 10uM” value is listed as -26.9%.

With `COc1ccc(CN2CCNC(=O)C2CC(=O)NCC2CCOCC2)c(C)c1C` (stereo not shown), the “hERG current change (%, negative = inhibition) at 10uM” value is listed as -19.6%.

As to `O=C(NC(=S)NCCN1CCOCC1)c1ccc(Cl)cc1`, the “hERG current change (%, negative = inhibition) at 10uM” value was -13.2%.

Regarding `O=C(CN1CCN(CC(=O)Nc2ccccc2Cc2ccccc2)CC1)Nc1ccccc1Cl`, the “hERG current change (%, negative = inhibition) at 10uM” value is on record as 20%.

On to `C[C@@H](C(=O)Nc1ccc2ccccc2c1)[C@H]1C[C@]1(C)[C@H](NC(=O)c1cnccn1)c1ccccc1`, for which the “hERG current change (%, negative = inhibition) at 10uM” value is -4.43%.

`C=C(C)COc1ccc(-c2nc(N)ncc2-c2ccccc2OC)c(O)c1`: the “hERG current change (%, negative = inhibition) at 10uM” value worked out at -31.6%.

As to `CCOC(=O)c1cc(NC(=O)CN2CCCC2)cc(C(=O)OCC)c1`, the “hERG current change (%, negative = inhibition) at 10uM” value was -16.2%.

`O=C(CN(Cc1ccc2c(c1)OCO2)C(=O)CNC(=O)c1ccco1)NC1CCCCC1`: the “hERG current change (%, negative = inhibition) at 10uM” value is given as -7.83%.

As for `Cc1ccc(-c2noc(CCC(=O)NCCCN3CCN(c4ccc(F)cc4)CC3)n2)cc1`, the “hERG current change (%, negative = inhibition) at 10uM” value was -66.8%.

Consider `O=C(Cn1c(=O)cnc2ccccc21)Nc1cccc(S(=O)(=O)N2CCCCC2)c1`, for which the “hERG current change (%, negative = inhibition) at 10uM” value is listed as -50.3%.

For the molecule `Cc1c(S(=O)(=O)Nc2ccc3c(c2)OCCO3)c(=O)n(C)c(=O)n1C`, the “hERG current change (%, negative = inhibition) at 10uM” value is given as -10.7%.

With `Cn1c(SCC(=O)NC(=O)c2cccc([N+](=O)[O-])c2)nnc1-c1ccc(F)cc1`, the “hERG current change (%, negative = inhibition) at 10uM” value worked out at -23.3%.

With `COC(=O)CN1C(=O)[C@H]2[C@@H](c3ccc(C)o3)N3C(=O)CN(Cc4ccccn4)C(=O)[C@@]3(Cc3ccccc3)[C@H]2C1=O`, the “hERG current change (%, negative = inhibition) at 10uM” value was 21.5%.

Take `Cc1oc2nc(SCC(=O)NC3CCCCC3)nc(N)c2c1C`: the “hERG current change (%, negative = inhibition) at 10uM” value was -14.8%.

`CCCNC(=O)COC(=O)c1cccnc1Nc1ccccc1F`: the “hERG current change (%, negative = inhibition) at 10uM” value is recorded as -9.21%.

As to `O=C(Nc1nc2ccccc2[nH]1)c1ccc(S(=O)(=O)N2CCOCC2)cc1`, the “hERG current change (%, negative = inhibition) at 10uM” value is recorded as 2.85%.

In the case of `COc1cccc(NC(=O)CSc2nc3c(sc4ccccc43)c(=O)n2CCCN2CCCC2)c1`, the “hERG current change (%, negative = inhibition) at 10uM” value is reported as -69.8%.

`C/C(=N\NC(N)=O)c1ccc(-n2ccnc2)cc1`: the “hERG current change (%, negative = inhibition) at 10uM” value is 10.9%.

As for `COc1ccc(CN(C)C(=O)C2CCN(C(=O)Nc3ccccc3)CC2)cc1`, the “hERG current change (%, negative = inhibition) at 10uM” value was -16.3%.

In the case of `CC(=O)Nc1c(C)nn(C(C)=O)c1C`, the “hERG current change (%, negative = inhibition) at 10uM” value is listed as 16.4%.

In the case of `O=C(NC1CCCC1)C(c1cccs1)N(Cc1ccco1)C(=O)Cn1nnc(-c2cccs2)n1` (stereo not shown), the “hERG current change (%, negative = inhibition) at 10uM” value is 2.45%.

As for `Cc1ccc2oc(=O)c3cc(C(=O)NCCCN4CCc5ccccc5C4)sc3c2c1`, the “hERG current change (%, negative = inhibition) at 10uM” value is listed as -6.63%.

Consider `CCOC(=O)c1cc(C)sc1NC(=O)CN1CCN(C(=O)c2ccco2)CC1`, for which the “hERG current change (%, negative = inhibition) at 10uM” value was -72.8%.

`Cc1ccc(C(=O)N/C(=C\c2cccs2)C(=O)NCCCn2ccnc2)cc1`: the “hERG current change (%, negative = inhibition) at 10uM” value is -70.3%.

Turning to `OC1CCCN(Cc2nc(Cc3ccccc3Cl)no2)C1` (stereo not shown), the “hERG current change (%, negative = inhibition) at 10uM” value stood at 9.94%.
